# Bioassay records (PubChem)
# FGF22 binding = binders of recombinant human FGF22 by thermal shift; Q9HCT0; SYPRO orange fluorescence; percent of sucrose octasulfate shift, DMSO zero; 340,000 compounds, 1.5% hits; activity (Tm shift, normalised), % at 9.99 µM;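 active = mean Tm shift, scaled 0 neutral to 100 positive control, at about 1.3% or above, every replicate too, limit read from the data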
# ADAM17 inh = ADAM17 inhibition, QFRET primary screen | inhibition, % at 6.95 µM | recombinant ADAM17, EDANS/DABCYL FRET peptide cleavage | AID 720648 | 370,000 compounds, 0.83% hits;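 active = inhibition above the mean of compounds lying between control limits plus 3 SD, set per campaign, cut at about 8.5% in these data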;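 note: 0% = DMSO-only wells as the low control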
# Target sequence (P78536 215-824 limits assumed): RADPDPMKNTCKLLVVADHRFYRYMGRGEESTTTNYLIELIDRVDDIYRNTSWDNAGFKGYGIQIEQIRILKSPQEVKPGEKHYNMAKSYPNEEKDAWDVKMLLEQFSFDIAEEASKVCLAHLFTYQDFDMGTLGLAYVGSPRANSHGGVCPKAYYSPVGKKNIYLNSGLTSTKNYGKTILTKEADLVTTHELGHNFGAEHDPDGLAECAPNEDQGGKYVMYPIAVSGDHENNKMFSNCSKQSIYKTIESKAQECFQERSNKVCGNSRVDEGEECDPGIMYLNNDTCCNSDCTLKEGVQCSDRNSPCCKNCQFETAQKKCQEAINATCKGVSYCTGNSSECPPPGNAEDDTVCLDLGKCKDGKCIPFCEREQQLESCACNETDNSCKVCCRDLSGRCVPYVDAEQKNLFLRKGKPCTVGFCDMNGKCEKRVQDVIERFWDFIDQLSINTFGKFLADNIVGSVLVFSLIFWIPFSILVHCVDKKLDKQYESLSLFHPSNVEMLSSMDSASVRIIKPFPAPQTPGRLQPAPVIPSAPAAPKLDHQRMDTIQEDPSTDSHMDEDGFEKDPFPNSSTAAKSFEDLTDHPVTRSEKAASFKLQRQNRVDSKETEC
# ADAM10 inh = ADAM10 inhibition, QFRET primary screen; recombinant ADAM10, EDANS/DABCYL FRET peptide cleavage, 3 h; inhibition, % at 7 µM; 370,000 compounds, 0.62% hits;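 active = inhibition above a per-campaign cutoff equal to the mean of compounds falling between control-based bounds plus 3 SD, cut at about 20% in these data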;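 note: 0% = DMSO wells while the 100% control is not disclosed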
# KLK7 zymogen act = proKLK7 (human) activation, primary screen; P49862; purified proKLK7, EDANS-DABCYL substrate fluorescence; 100% is mature enzyme control, 0% vehicle; activation, % at 7 µM; 370,000 compounds, 0.9% hits;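 active = activation above the mean of all tested compounds plus 3 SD, computed per campaign excluding outliers beyond control limits, cut at about 13% in these data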
# Ecoli rRNA inh = inhibits bacterial ribosomal RNA function over humanized ribosomes; 350,000 compounds, 1.6% hits; GFP signal change (wild-type ribosome), % (concentration not given with the values); E. coli WT GFP vs humanized-ribosome RFP mutants, fluorescence, 24 h; stronger effect = lower value; DMSO median 0, no signal -100;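 active = significant combined selectivity score with lowered wild-type GFP, culture density cut under 30%, mutant RFP and density less affected; inactive = any of these conditions unmet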
# ADAM10 confirm = human ADAM10 inhibition, confirmation. shares compounds with ADAM10 inh. ADAM10 QFRET peptide cleavage, EDANS fluorescence. inhibition, % at 6.95 µM. 2,100 compounds, 1% hits. AID 743208;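 active = inhibition above about 20% chosen separately for each screening run, limit read from the data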;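 note: 0% = DMSO wells and 100% = marimastat wells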
# ADAM17 counter = inhibits human ADAM17 in ADAM10 exosite counter-screen | shares compounds with ADAM10 inh | ADAM17 QFRET peptide cleavage, EDANS fluorescence | inhibition, % at 6.95 µM | 2,100 compounds, 0.5% hits | AID 743214;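 active = mean triplicate inhibition above the solvent-only control wells' mean plus 3 SD, cut at about 12% in these data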;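 note: 0% = DMSO wells and 100% = marimastat wells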
# * marks the source's active call; other numbers are inactive results; / = no result shown. Shown are actives, neighbours in structure and some others; about 3.8% of the full set was active somewhere.
SMILES,FGF22 binding,ADAM17 inh,ADAM10 inh,KLK7 zymogen act,Ecoli rRNA inh,ADAM10 confirm,ADAM17 counter
Cc1ccc(S(=O)(=O)N[C@@H]2CC[C@H](CC(=O)NC3CCCCC3)O[C@H]2CO)cc1,0.2,/,/,/,-4.4,/,/
CCC(=O)OCC(=O)[C@@]1(OC(=O)CC)[C@@H](C)C[C@H]2[C@@H]3CCC4=CC(=O)C=C[C@]4(C)[C@@]3(Cl)[C@@H](O)C[C@@]21C,0.0,6.4,21.0*,0.2,7.6,1.3,0.3
Cc1cc(S(=O)(=O)N(Cc2ccc3c(c2)OCO3)CC2CCCO2)ccc1-n1cnnn1 (centres undefined),/,-4.5,4.2,-0.2,/,/,/
CCOc1ccc(-c2nc(N)ncc2Oc2ccccc2Br)c(O)c1,/,3.8,20.9*,-1.0,/,5.9,2.0
CC(O)(c1ccc(F)c(F)c1)c1nc(-c2cc(F)cc(F)c2)cs1 (centres undefined),-0.3,5.2,20.0*,0.6,-63.1,3.6,1.6
Clc1ccccc1CSc1nncn1NC/C=C/c1ccccc1,-0.2,8.3,20.0*,0.2,-54.3,0.3,0.3
N#CNC(=Nc1cccc(F)c1)SCc1ccccc1F,-0.2,4.0,22.9*,-0.2,21.4,-0.1,-0.1
Cc1cccc(NC(=O)c2nc[nH]c2C(=O)N[C@@H](CCCCNC(=O)OC(C)(C)C)C(=O)OC(C)(C)C)c1,0.1,12.3*,32.6*,-1.5,11.0,11.4,3.3
O=C(CSc1nnc(C2CC2)n1C1CC1)c1cccs1,0.0,-1.9,-13.5,0.2,-0.4,/,/
O=C(Cn1nnc(-c2ccc(F)cc2)n1)N1CCCCC1,0.1,0.9,6.0,-0.7,2.5,/,/
COc1ccccc1NS(=O)(=O)c1cccc(C(=O)OCC(=O)Nc2cc(C)on2)c1,/,-2.9,-1.3,-0.1,/,/,/
C[C@@H]1CCCCO[C@@H](CN(C)Cc2ccccc2)[C@H](C)CN([C@H](C)CO)C(=O)c2cc(NS(=O)(=O)c3cn(C)cn3)ccc2O1,0.0,/,/,/,1.3,/,/
COc1cccc(CNn2c(-c3cccc(C)c3)nc3ccccc3c2=O)c1,/,8.3,26.8*,-0.4,/,0.2,0.7
CC(O)(c1ccccc1)c1nc(-c2csc3ccccc23)cs1 (centres undefined),-0.2,7.5,20.6*,0.3,-38.1,5.3,1.8
O=C(C[C@@H]1CC[C@H]2[C@@H](COC[C@@H](O)CN2Cc2ccc(Cl)cc2)O1)Nc1nccs1,0.1,/,/,/,-2.6,/,/
Cc1cc(C)c(NC(=O)CN(C)CC(=O)Nc2cccc(S(=O)(=O)N(C)c3ccccc3)c2)c(C)c1,-0.1,-10.5,5.8,0.3,-9.8,/,/
OC(c1ccccc1)(c1nc(-c2ccc(F)c(Cl)c2)cs1)C(F)(F)F (centres undefined),0.3,7.7,22.2*,0.6,-52.8,9.3,2.9
COc1ccc(C2(c3ccc(OC)cc3)NC(=O)N(CC(=O)Nc3ccc(OC(F)F)cc3)C2=O)cc1,-0.2,5.7,31.4*,-0.6,-2.8,9.1,2.2
N#Cc1nc(COc2ccccc2F)oc1NCCc1ccccc1,/,4.6,22.4*,-0.2,/,4.8,0.3
CSc1ccc(CSCC(=O)N2CCN(S(=O)(=O)c3ccc(C)cc3C)CC2)cc1,0.3,5.4,24.0*,0.3,/,3.1,1.9
CC(C)C[C@H](NC(=O)c1[nH]cnc1C(=O)N[C@@H](C)c1ccccc1)C(=O)OC(C)(C)C,0.1,8.3,24.0*,0.1,-8.2,3.6,2.3
CCc1c(C(=O)NNC(=S)Nc2ccc(S(=O)(=O)Nc3ncccn3)cc2)csc1C,-0.1,8.0,23.0*,0.1,-3.5,1.0,-0.1
NC1=C(Br)C(=O)c2ncccc2C1=O,-0.3,0.3,-21.2,-0.5,-37.8,/,/
CCNC(=O)Nc1ccc2c(c1)C(=O)N(C)[C@H]1CC[C@H](CC(=O)NCc3cccc(F)c3)O[C@H]1CO2,0.5,/,/,/,0.5,/,/
C[C@@H]1CN([C@H](C)CO)C(=O)Cc2cc(NC(=O)Cc3ccccc3)ccc2O[C@H]1CN(C)S(=O)(=O)c1ccc(F)cc1,-0.2,/,/,/,-2.8,/,/
SMILES,FGF22 binding,ADAM17 inh,ADAM10 inh,KLK7 zymogen act,Ecoli rRNA inh,ADAM10 confirm,ADAM17 counter
C[C@@H]1CN([C@H](C)CO)C(=O)Cc2cc(N(C)C)ccc2O[C@H]1CN(C)Cc1ccncc1,-1.3,/,/,/,-1.5,/,/
Cc1ccc(NC(=O)Nc2ccc3c(c2)[C@]2(CC(=O)N(CC(C)C)C2c2ccccc2)C(=O)N3C)cc1Cl (some centres undefined),/,9.5*,21.7*,1.1,/,7.4,2.4
COc1ccc(NC(=O)N2CC3(C2)CN(C(=O)C2CCC2)[C@H](CO)c2c3c3ccc(OC)cc3n2C)cc1,-0.2,/,/,/,-2.5,/,/
CN(C(=O)c1ccc(NC(=O)Cc2ccc(NC(=O)C3CCCN(S(=O)(=O)c4cccc([N+](=O)[O-])c4)C3)cc2)cc1)C1CCCC1 (centres undefined),-0.2,8.3,23.1*,0.2,10.5,4.1,0.9
O=C(Oc1cccc(NC(=O)c2ccco2)c1)c1cccc(S(=O)(=O)N2CCCCC2)c1,/,5.3,20.7*,-0.6,/,6.5,1.1
COCCCNC(=O)Cn1cc2c(n1)CCC(C)C2 (centres undefined),-0.1,-0.1,86.6*,0.2,5.5,-1.3,0.3
COc1ccc(-c2nn(-c3ccccc3)cc2CNC(=O)c2cccc([N+](=O)[O-])c2)cc1,-0.2,8.3,20.9*,0.3,0.0,4.3,1.3
CCC(=O)Nc1sc(C(=O)Nc2ccccc2F)c(C)c1C(=O)OC,0.1,1.4,1.6,-0.4,11.2,/,/
CCOC(=O)N1CCN(C(=O)COc2cccc3c2CCN(Cc2ccccc2F)C3=O)CC1,-0.2,-1.0,-11.4,0.1,/,/,/
COCCN1C(=O)/C(=C2/C(=O)N(CC(=O)Nc3ccccc3Cl)c3ccccc32)SC1=S,0.0,-5.6,-0.8,0.5,9.9,/,/
COCC(=O)Nc1ccc2c(c1)OC[C@H](C)N(C(=O)NC(C)C)C[C@H](C)[C@@H](OC)CN(C)C2=O,0.3,/,/,/,-0.4,/,/
COc1ccc(N(C)S(=O)(=O)c2cccc(C(=O)Nc3cc(OC)ccc3OC)c2)cc1,0.0,6.6,20.5*,1.3,-7.2,6.9,1.8
O=C(CNS(=O)(=O)c1ccccc1F)OCC(=O)c1c[nH]c2ccccc12,-0.1,4.8,7.9,0.3,-1.7,/,/
COc1ccc([C@@H]2[C@@H]3C(=O)N(C(C)(C)C)C(=O)[C@@H]3[C@]3(Cc4ccc(Cl)cc4)C(=O)N(c4ccc(OC)cc4)C(=O)N23)cc1,0.1,7.0,20.8*,0.0,1.6,4.9,1.1
C=C[C@@H]1c2ccccc2N(S(=O)(=O)c2ccc(C)cc2)[C@H](c2ccc(OC(C)=O)cc2)C1(C#N)C#N,0.0,6.2,23.1*,-0.1,/,2.8,2.0
CC(=O)c1ccc(NC(=O)COC(=O)C2CCN(S(=O)(=O)c3cccs3)CC2)cc1,0.2,-0.9,84.7*,0.7,-11.3,-0.2,0.2
COC(=O)[C@@H]1[C@@H](CO)[C@@H]2Cn3c(ccc(C4=CCCC4)c3=O)[C@@H]2N1C(=O)C1CCC1,/,/,/,/,1.3,/,/
C[C@H]1CN([C@@H](C)CO)C(=O)c2cc(NC(=O)Nc3ccccc3)ccc2O[C@@H]1CN(C)Cc1ccc(Oc2ccccc2)cc1,-0.4,/,/,/,1.6,/,/
Cn1nc(C(F)(F)F)c(-c2cccc(C(F)(F)F)c2)c1NC(=O)c1ccco1,-0.1,-0.2,0.9,0.2,-19.9,/,/
